This is an account of results in PubChem BioAssay AID588511 (Johns Hopkins Ion Channel Center, 2011).

SMILES strings stand for the structures. Screen size: about 310,000 compounds; about 3,600 (1.2%) were called active.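 The calls were made as follows: active = ratio plate-corrected score three or more library SD toward inhibition, starting fluorescence score within five deviations; inactive = the rest.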 This excerpt belongs to a sample that is enriched for actives.

In this test the target is Anoctamin-1 (Mus musculus) (UniProt Q8BHY3). In words: blockers of mouse ANO1 Ca-activated Cl channel – cell-based, HTS, primary screen (AID 588511).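 As to normalized B-score (activity score, 25-100; higher = stronger inhibition): score derived from kinetic fluorescence span divided by baseline fluorescence per well.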 The following applies: HEK293 TMEM16A/YFP iodide influx fluorescence, ionomycin; at 10 µM.
Sequence of Anoctamin-1 (Mus musculus) (Q8BHY3 whole entry, looked up): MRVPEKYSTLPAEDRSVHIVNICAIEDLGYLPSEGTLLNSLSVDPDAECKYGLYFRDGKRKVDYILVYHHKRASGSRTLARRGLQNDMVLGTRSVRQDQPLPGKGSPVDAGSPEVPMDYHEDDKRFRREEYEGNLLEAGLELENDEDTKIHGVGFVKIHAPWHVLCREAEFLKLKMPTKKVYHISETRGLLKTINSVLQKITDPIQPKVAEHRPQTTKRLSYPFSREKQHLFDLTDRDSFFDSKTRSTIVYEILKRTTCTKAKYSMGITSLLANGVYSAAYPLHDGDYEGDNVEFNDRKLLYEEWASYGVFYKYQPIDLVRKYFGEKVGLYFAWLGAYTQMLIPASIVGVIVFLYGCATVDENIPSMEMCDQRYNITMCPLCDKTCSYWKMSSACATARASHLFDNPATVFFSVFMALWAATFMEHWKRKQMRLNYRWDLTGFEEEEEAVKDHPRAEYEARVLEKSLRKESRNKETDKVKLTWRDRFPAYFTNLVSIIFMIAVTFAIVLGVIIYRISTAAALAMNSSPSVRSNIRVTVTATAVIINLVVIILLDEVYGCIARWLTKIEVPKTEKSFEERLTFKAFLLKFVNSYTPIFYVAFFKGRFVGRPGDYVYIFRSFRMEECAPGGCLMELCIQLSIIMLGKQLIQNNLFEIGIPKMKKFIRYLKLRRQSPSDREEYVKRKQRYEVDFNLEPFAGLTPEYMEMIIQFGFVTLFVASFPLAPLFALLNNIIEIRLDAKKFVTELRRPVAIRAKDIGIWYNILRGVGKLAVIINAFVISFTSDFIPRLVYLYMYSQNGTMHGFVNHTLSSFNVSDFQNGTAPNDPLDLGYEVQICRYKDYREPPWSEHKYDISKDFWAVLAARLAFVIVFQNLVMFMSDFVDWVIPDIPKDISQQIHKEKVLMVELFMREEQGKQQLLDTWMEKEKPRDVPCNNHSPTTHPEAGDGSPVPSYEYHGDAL
With `S=c1[nH]nc(NCCc2ccccc2)s1`, the normalized B-score (activity score, 25-100; higher = stronger inhibition) entry was “inactive”. For `CCOC(=O)C1CCN(c2ncnc3c2c(-c2ccccc2)cn3-c2ccc(C)cc2)CC1` the value was “inactive”. The entry for `COc1ccc(C(=O)Nc2cc(C)c(NC(=O)c3ccccc3OC)cn2)cc1` is “inactive”.

On to `Cc1oc2nc(SCC(=O)Nc3ccc(S(N)(=O)=O)cc3)nc(NC(=O)c3ccccc3)c2c1C`, for which the normalized B-score (activity score, 25-100; higher = stronger inhibition) entry was “inactive”.

For `CCc1c(C)nc(SCC(=O)NC2CCCC2)[nH]c1=O`, the normalized B-score (activity score, 25-100; higher = stronger inhibition) entry was “inactive”. For `Cc1ccc(NC(=O)C(C)c2cccc(C(=O)c3ccccc3)c2)cc1` (stereo unspecified), the normalized B-score (activity score, 25-100; higher = stronger inhibition) is 100 (active). For `CCCc1cc(C(=O)N2CCCC(CO)(CCCc3ccccc3)C2)n(C)n1` (stereo unspecified) the value was “inactive”; for `NC(=O)c1oc2ccccc2c1NC(=O)Cc1ccccc1`, “inactive”. For `Cc1nc2c(ncn2-c2ccccc2)c(=O)n1NC(=O)CN1CCCC1` the value was “inactive”; for `O=C(Nc1ccccc1N1CCN(C(=O)c2ccccc2)CC1)c1ccco1`, “inactive”; for `O=C(CSc1nc(-c2ccccc2)cs1)Nc1cccc([N+](=O)[O-])c1`, 100 (active). As to `Cc1ccc(CN(C)CC(=O)Nc2cccc([N+](=O)[O-])c2)o1`, the normalized B-score (activity score, 25-100; higher = stronger inhibition) result was “inactive”.

Take `O=C(CCCN1C(=O)c2cccc3cccc(c23)C1=O)N1CCN(Cc2ccc3c(c2)OCO3)CC1`: the normalized B-score (activity score, 25-100; higher = stronger inhibition) was 100 (active). For `Cc1ccc(NC(=O)c2nc[nH]c2C(=O)N[C@@H](CCCCNC(=O)OC(C)(C)C)C(=O)OC(C)(C)C)cc1` the value was “inactive”; for `Cn1nnnc1NCc1ccc(Cl)c(Cl)c1`, “inactive”; for `COc1ccc(CC(=O)Nc2nc(-c3ccc(F)c(F)c3)cs2)cc1OC`, 25 (active). The entry for `CN(C)c1cc(-c2ccc(F)cc2)oc(=O)c1Cl` is “inactive”. The entry for `COCc1c(C(=O)N/N=C(\C)c2ccncc2)nnn1-c1nonc1N` is “inactive”; for `CCOc1ccc(NC(=O)c2ccccc2NS(C)(=O)=O)cc1` it is “inactive”; for `O=C(CC1C(=O)NCCN1CC(c1ccccc1)c1ccccc1)NCCc1cn[nH]c1` (stereo unspecified) it is “inactive”. In the case of `O=C(Nc1cccc(Cl)c1)Nc1ccccc1NS(=O)(=O)c1cccs1`, the normalized B-score (activity score, 25-100; higher = stronger inhibition) is 100 (active). On to `CCNc1nc(-c2cc3ccccc3o2)cs1`, for which the normalized B-score (activity score, 25-100; higher = stronger inhibition) result was “inactive”. As to `Cc1cc(-c2ccc(C)c(S(=O)(=O)Nc3ccc(S(N)(=O)=O)cc3)c2)on1`, the normalized B-score (activity score, 25-100; higher = stronger inhibition) entry was “inactive”. The entry for `COc1ccc(/C(C)=N\NC(=O)c2ccc(-c3ccccc3)cc2)c(F)c1` is “inactive”; for `CCCCCCCCCCOC(=O)Cn1c(COc2ccc(C)cc2)[n+](C)c2ccccc21` it is 25 (active); for `CN(C)CCCN(C(=O)c1ccc(S(=O)(=O)N2CCCc3ccccc32)cc1)c1nc2ccc(F)cc2s1` it is “inactive”. The entry for `Cc1ccc2c(c1)N(CC(=O)NCCCN1CCCCC1)C(=O)c1cccnc1O2` is “inactive”; for `O=S(=O)(c1ccccc1)N1CCc2ccccc21` it is “inactive”; for `COc1cc(C(=O)N(C)Cc2cccc(OC)c2OC)ccc1OCC(=O)Nc1cccc(C(F)(F)F)c1` it is 100 (active). For `COCCCNC(=O)c1ccc(CNS(=O)(=O)c2ccc(NC(C)=O)cc2)cc1` the value was “inactive”; for `CN(C(=O)COC(=O)c1ccc(Br)o1)c1c(N)n(Cc2ccccc2)c(=O)[nH]c1=O`, “inactive”. For the compound `Cc1ccc2cc(C)c(N3CCN(c4ccc(F)cc4)CC3)nc2c1`, the normalized B-score (activity score, 25-100; higher = stronger inhibition) result was “inactive”. Take `CCCOc1cccc(C(=O)NCCCNC(=O)c2cccnc2)c1`: the normalized B-score (activity score, 25-100; higher = stronger inhibition) result is “inactive”. The entry for `Cc1ccc(-n2c(SCC(=O)NCCC3=CCCCC3)nc3n[nH]c(C)c3c2=N)cc1Cl` is “inactive”; for `O=C(CN1C(=O)/C(=C\c2ccc(C(F)(F)F)cc2)Sc2ccccc21)NCc1ccco1` it is “inactive”. For the compound `COc1ccc(Cl)cc1NC(=O)CCS(=O)(=O)c1cc2c(cc1C)NC(=O)CO2`, the normalized B-score (activity score, 25-100; higher = stronger inhibition) was 100 (active).

With `Cc1cccc(C(=O)Nc2ccc(Oc3cnccn3)cc2)c1`, the normalized B-score (activity score, 25-100; higher = stronger inhibition) entry was “inactive”. The entry for `CCSc1nnc(-c2cc3c(s2)-c2ccccc2CC3)o1` is “inactive”. As to `COc1cc(NC(=O)c2ccccc2NS(=O)(=O)c2ccc(Cl)s2)cc(OC)c1`, the normalized B-score (activity score, 25-100; higher = stronger inhibition) was 100 (active).

In the case of `CC1(C)CC(N2CCN(C(c3ccccc3)c3ccccc3)CC2)=CC(=[N+]2CCCCC2)C1`, the normalized B-score (activity score, 25-100; higher = stronger inhibition) is 100 (active). The entry for `O=C(CCN1C(=O)c2ccccc2C1=O)C1=NN[C@@H]2C(=O)N(c3ccc(F)cc3)C(=O)[C@H]12` is “inactive”; for `O=C1CC(C(F)(F)C(F)(F)C(F)(F)C(F)(F)F)=Nc2ccccc2N1` it is “inactive”; for `CCn1cc(CN2CCC(C(=O)Nc3cccc(-c4cccc(Cl)c4)c3)CC2)cn1` it is “inactive”. For `CCn1c(SCC(=O)NCC2CCCO2)nc2cc(S(=O)(=O)N3CCCCC3)ccc21` (stereo unspecified) the value was “inactive”; for `COC(=O)c1c(C)c(C)nc(N)c1C#N`, “inactive”; for `O=C(Nc1cccc(S(=O)(=O)Nc2ccc(Cl)cc2)c1)c1ccc2c(c1)OCCO2`, 25 (active). For `CC(Sc1nnc(Cc2ccc([N+](=O)[O-])cc2)o1)C(N)=O` (stereo unspecified) the value was “inactive”; for `O=C(NCc1ccc(F)cc1)C(c1ccccc1)N(C(=O)c1csnn1)C1CC1` (stereo unspecified), “inactive”; for `COc1ccc(CCNC(=S)N2CCN(S(=O)(=O)c3ccc(Cl)cc3)CC2)cc1`, “inactive”.

On to `CCOc1ccc(CN2CCN(Cc3c[nH]c4ccccc34)CC2)cc1`, for which the normalized B-score (activity score, 25-100; higher = stronger inhibition) result was “inactive”. For `CCCc1ccc(-c2csc(NC(=O)Cc3cccs3)n2)cc1` the value was “inactive”; for `CN(Cc1cccnc1)C(=O)c1cc(COc2ccc3ncccc3c2)on1`, 100 (active). For `COc1ccccc1C1C2=C(COC2=O)Nc2cc3c(cc21)OCO3` (stereo unspecified) the value was “inactive”; for `CC1=NN(c2cccc(Cl)c2)C(=O)C12CC(C)=C(C)CS2` (stereo unspecified), 100 (active). The entry for `CCCOc1ccc(Cc2c(O)nc(SC)[nH]c2=O)cc1C` is “inactive”; for `CCn1c(C)nc2c1C(=O)c1ccccc1C2=O` it is “inactive”; for `COc1ccc(OC)c(S(=O)(=O)N2CCCC(C(=O)N3CCC(C(N)=O)CC3)C2)c1` (stereo unspecified) it is “inactive”. In the case of `COc1ccc(CCNC(=O)C2CCCN(Cc3nc(-c4cccc(Cl)c4)oc3C)C2)cc1OC` (stereo unspecified), the normalized B-score (activity score, 25-100; higher = stronger inhibition) is 100 (active). Regarding `CC12CCC(C(=O)N(c3cccc(Cl)c3)C1=O)C2(C)C` (stereo unspecified), the normalized B-score (activity score, 25-100; higher = stronger inhibition) entry was “inactive”. The entry for `CCc1cccc(NC(=O)COC(=O)C2CCN(c3ccc(C(F)(F)F)cn3)CC2)c1` is “inactive”; for `CCc1ccc(-c2nc(SCC(=O)NC3CCCC3)n[nH]2)cc1` it is 25 (active); for `COc1ccc(/C=C(\C#N)c2c[nH]c3ccccc23)cc1` it is “inactive”. For `O=C(NCCc1c[nH]c2ccc(Cl)cc12)c1ccc([N+](=O)[O-])cc1` the value was “inactive”; for `Cc1c(C(=O)OC(C)C)sc(NC(=O)c2cccnc2)c1C#N`, 100 (active); for `CCOC(=O)[C@H]1[C@H]2COc3ccc(Cl)cc3[C@@H]2N2C(=O)c3cc(C)ccc3NC(=O)[C@@]12C`, “inactive”.

With `Cc1n[nH]c(=O)n1-c1ccc(Oc2ccccc2)cc1`, the normalized B-score (activity score, 25-100; higher = stronger inhibition) result is “inactive”. For `CCCOc1ccc(Cc2c(Cl)nc(SC)nc2NC)cc1` the value was 100 (active); for `CCOc1cc(/C=C2/C(=N)N3OC(C)=CC3=NC2=O)ccc1OC`, “inactive”; for `Cc1ccccc1OCC(=O)NNC(=O)c1cc(S(=O)(=O)N(C)C)ccc1N1CCCC1`, “inactive”. For `O=C(CCCN1CCc2[nH]c3ccc(F)cc3c2C1)c1ccc(F)cc1` the value was “inactive”; for `CN(C)/N=C/c1cc(Cl)cc([N+](=O)[O-])c1O`, “inactive”; for `CCC(C)(C)c1ccc(OCC(=O)N(C)C)c(C(C)(C)CC)c1`, 100 (active). For `NC(=O)c1c(NC(=O)c2ccccc2)sc2c1CCCC2` the value was “inactive”; for `CC(=O)N1c2ccc(S(=O)(=O)N3CCCC(C(=O)Nc4cccc(Cl)c4)C3)cc2CC1C` (stereo unspecified), “inactive”; for `O=C(Nc1ccc(Cl)cc1)/C(=C1\CCCN1)[N+](=O)[O-]`, “inactive”. On to `Cc1ccc(S(=O)(=O)NC2CCCCCC2)cc1C(N)=O`, for which the normalized B-score (activity score, 25-100; higher = stronger inhibition) result is “inactive”. Consider `Cc1nn(CC(=O)Nc2ccc(F)cc2)c(=O)c2ccccc12`, for which the normalized B-score (activity score, 25-100; higher = stronger inhibition) result was “inactive”.

As to `O=C(O)c1ccc(Cn2c(=S)[nH]c3cc(Cl)ccc3c2=O)cc1`, the normalized B-score (activity score, 25-100; higher = stronger inhibition) result was “inactive”. For `Clc1ccc(-c2nnc(SCc3nc4ccccc4s3)o2)cc1` the value was “inactive”; for `Cc1ccc2c(c1)N(S(=O)(=O)c1cc(-c3cc(C)no3)ccc1C)CCO2`, 25 (active). The entry for `Cc1ccc(-c2nnc(CN3CCN(C)CC3)o2)cc1` is “inactive”; for `COc1cc(Cl)c(C)cc1NC(=O)CN1CCCCCC1` it is “inactive”; for `O=C(NC(=S)Nc1ccc(S(=O)(=O)N2CCOCC2)cc1)c1ccccc1[N+](=O)[O-]` it is “inactive”. Turning to `COc1ccc(Nc2nc(N)nc(CSC(=S)N3CCC(C)CC3)n2)cc1`, the normalized B-score (activity score, 25-100; higher = stronger inhibition) entry is “inactive”.

For the compound `CCOc1ccc(/C=C/C(=O)OCC(=O)c2ccccc2OC)cc1OC`, the normalized B-score (activity score, 25-100; higher = stronger inhibition) result was “inactive”.

As to `OCCn1c(-c2ccccc2)csc1=Nc1ccccc1`, the normalized B-score (activity score, 25-100; higher = stronger inhibition) is 25 (active). In the case of `COc1cc(C)c(C(C)C)cc1S(=O)(=O)n1ccnc1`, the normalized B-score (activity score, 25-100; higher = stronger inhibition) entry is “inactive”. For `CCC(=O)NC(Nc1nc2ccc(C)cc2s1)(C(=O)OC)C(F)(F)F` (stereo unspecified) the value was “inactive”. The entry for `CCC1SC2=NCCN2C1(O)c1ccc(Cl)cc1` (stereo unspecified) is “inactive”. The entry for `CN(CC(O)COc1ccc(S(=O)(=O)N2CCOCC2)cc1Cl)C1CCCCC1` (stereo unspecified) is “inactive”. `Cc1cccc(N(Cc2ccccc2)C(=O)c2cc(S(=O)(=O)N3CCOCC3)ccc2F)c1`: the normalized B-score (activity score, 25-100; higher = stronger inhibition) result was “inactive”. The entry for `O=C(Cc1cccs1)NCc1cccc(C(F)(F)F)c1` is “inactive”; for `CN1/C(=C\C(=O)c2oc3ccccc3c2N)C(C)(C)c2ccccc21` it is “inactive”; for `CC(=O)N1CCc2cc(S(=O)(=O)NC3CCCCC3)ccc21` it is “inactive”. As to `CSCCC(C(=O)NC1=NCCS1)N1C(=O)c2ccccc2C1=O` (stereo unspecified), the normalized B-score (activity score, 25-100; higher = stronger inhibition) result was “inactive”. The entry for `COCCCN1C(=O)c2ccc(C(=O)OCC(=O)NCc3ccccc3OC)cc2C1=O` is “inactive”; for `O=S(=O)(NCc1ccc(Cl)cc1Cl)c1cccs1` it is “inactive”; for `COc1ccc(N2C(=O)C(CC(=O)Nc3ccc(F)cc3)N(CCc3cccs3)C2=O)cc1` (stereo unspecified) it is “inactive”. As to `CCOC(=O)C1=C(CN2CCc3ccccc32)NC(=O)NC1c1cccc([N+](=O)[O-])c1` (stereo unspecified), the normalized B-score (activity score, 25-100; higher = stronger inhibition) is 25 (active).

Turning to `O=C(OCC1O[C@@H](OC(=O)c2cc(O)c(O)c(O)c2)[C@@H](OC(=O)c2cc(O)c(O)c(O)c2)[C@@H](OC(=O)c2cc(O)c(O)c(O)c2)[C@@H]1OC(=O)c1cc(O)c(O)c(O)c1)c1cc(O)c(O)c(O)c1` (stereo partly specified), the normalized B-score (activity score, 25-100; higher = stronger inhibition) entry is “inactive”.

Regarding `Cc1ccc(-c2noc(CSc3nnc(-c4ccccc4)n3C)n2)cc1`, the normalized B-score (activity score, 25-100; higher = stronger inhibition) result was “inactive”.

On to `Fc1ccc(CSc2nnc(-c3cc4c(s3)-c3ccccc3CC4)o2)cc1`, for which the normalized B-score (activity score, 25-100; higher = stronger inhibition) is 100 (active). The entry for `Cc1ccc(O)c(/C=N/NC(=O)COc2ccc3c(C)cc(=O)oc3c2)c1` is “inactive”; for `Cc1cc(C)cc(N(CC(=O)NC2CCCC2)C(=O)CCC(=O)Nc2cc(C)on2)c1` it is “inactive”; for `CCOc1ncccc1C(=O)N(C)CC(=O)Nc1ccc(F)cc1` it is “inactive”.

Take `c1ccc(-c2cc3c(NCC4COc5ccccc5O4)ncnc3s2)cc1` (stereo unspecified): the normalized B-score (activity score, 25-100; higher = stronger inhibition) is 100 (active).
